# Experimental data reported in PubChem BioAssay.
# Activity calls are given as the source filed them.
# What was measured:
# [1] = binders of probe aFSTL3 on microarray, primary screen, stem cell growth factor project, biochemical, small-molecule microarray, fluorescence 635/667 (AID 1064); details: higher = more signal;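 also: measures binding of the biotinylated anti-FSTL3 antibody to printed compounds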
# [2] = binders from COS7 lysate, DM2A8 probe, primary screen, torsin A project, cell lysate, small-molecule microarray, fluorescence 635/667 (AID 1065); details: higher = more signal, COS7 lysate expressing mutant human TOR1A
# [3] = binders of probe aFGF2 on microarray, primary screen, stem cell growth factor project, biochemical, small-molecule microarray, fluorescence 635/667 (AID 1067); details: higher = more signal;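 also: measures binding of biotinylated aFGF2 protein to printed compounds on slides; z-score merges feature fluorescence and signal-to-noise across triplicate slides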
# [4] = binders of probe aFGF10 on microarray, primary screen, stem cell growth factor project, biochemical, small-molecule microarray, fluorescence 635/667 (AID 1071); details: higher = more signal;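 also: score merges 667 nm spot intensity and signal to noise from triplicate slides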
# [5] = molecular target: Neurogenic locus notch homolog protein 2 (Homo sapiens) (UniProt Q04721); experiment: Notch2 binders on small-molecule microarrays, primary screen, biochemical, small-molecule microarray, 635 nm fluorescence, stem cell growth factors (AID 1073); details: Notch2 binding, higher = more signal
# [6] = molecular target: Pro-neuregulin-1, membrane-bound isoform (Homo sapiens) (UniProt Q02297); experiment: NRG1 binders on small-molecule microarrays, primary screen, psychiatric disease protein project, biochemical, small-molecule microarray, fluorescence 635/667 (AID 1075); details: NRG1 binding, 635 nm fluorescence, higher = more signal;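 also: score combines 667 nm spot fluorescence with signal to noise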
# [7] = system: Neuregulin-1 EGF-like domain; experiment: binders of neuregulin-1 EGF-like domain, primary screen, biochemical, small-molecule microarray, 635 nm fluorescence (AID 1081); details: small-molecule microarray binding, higher = more signal;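 also: binding of the protein to compounds printed on small-molecule microarray slides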
# [8] = FRG1 promoter luciferase signal modulators, primary screen, FRG1 inhibition for FSHD, cell-based, C2C12 myotubes, firefly/Renilla luciferase, luminescence (AID 1084); details: higher = more signal, called active from +8 up or from −8 down
# [9] = binders of probe aFST on microarray, primary screen, stem cell growth factor project, biochemical, small-molecule microarray, fluorescence 635/667 (AID 1086); details: higher = more signal;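 also: score merges 667 nm fluorescence with signal-to-noise of each printed compound spot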
# [10] = binders of probe aHhip on microarray, primary screen, stem cell growth factor project, biochemical, small-molecule microarray, fluorescence 635/667 (AID 1087); details: higher = more signal;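 also: score merges spot fluorescence at 667nm with spot signal to noise ratio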
# Neurogenic locus notch homolog protein 2 (Homo sapiens), sequence (Q04721 whole entry, looked up, canonical isoform): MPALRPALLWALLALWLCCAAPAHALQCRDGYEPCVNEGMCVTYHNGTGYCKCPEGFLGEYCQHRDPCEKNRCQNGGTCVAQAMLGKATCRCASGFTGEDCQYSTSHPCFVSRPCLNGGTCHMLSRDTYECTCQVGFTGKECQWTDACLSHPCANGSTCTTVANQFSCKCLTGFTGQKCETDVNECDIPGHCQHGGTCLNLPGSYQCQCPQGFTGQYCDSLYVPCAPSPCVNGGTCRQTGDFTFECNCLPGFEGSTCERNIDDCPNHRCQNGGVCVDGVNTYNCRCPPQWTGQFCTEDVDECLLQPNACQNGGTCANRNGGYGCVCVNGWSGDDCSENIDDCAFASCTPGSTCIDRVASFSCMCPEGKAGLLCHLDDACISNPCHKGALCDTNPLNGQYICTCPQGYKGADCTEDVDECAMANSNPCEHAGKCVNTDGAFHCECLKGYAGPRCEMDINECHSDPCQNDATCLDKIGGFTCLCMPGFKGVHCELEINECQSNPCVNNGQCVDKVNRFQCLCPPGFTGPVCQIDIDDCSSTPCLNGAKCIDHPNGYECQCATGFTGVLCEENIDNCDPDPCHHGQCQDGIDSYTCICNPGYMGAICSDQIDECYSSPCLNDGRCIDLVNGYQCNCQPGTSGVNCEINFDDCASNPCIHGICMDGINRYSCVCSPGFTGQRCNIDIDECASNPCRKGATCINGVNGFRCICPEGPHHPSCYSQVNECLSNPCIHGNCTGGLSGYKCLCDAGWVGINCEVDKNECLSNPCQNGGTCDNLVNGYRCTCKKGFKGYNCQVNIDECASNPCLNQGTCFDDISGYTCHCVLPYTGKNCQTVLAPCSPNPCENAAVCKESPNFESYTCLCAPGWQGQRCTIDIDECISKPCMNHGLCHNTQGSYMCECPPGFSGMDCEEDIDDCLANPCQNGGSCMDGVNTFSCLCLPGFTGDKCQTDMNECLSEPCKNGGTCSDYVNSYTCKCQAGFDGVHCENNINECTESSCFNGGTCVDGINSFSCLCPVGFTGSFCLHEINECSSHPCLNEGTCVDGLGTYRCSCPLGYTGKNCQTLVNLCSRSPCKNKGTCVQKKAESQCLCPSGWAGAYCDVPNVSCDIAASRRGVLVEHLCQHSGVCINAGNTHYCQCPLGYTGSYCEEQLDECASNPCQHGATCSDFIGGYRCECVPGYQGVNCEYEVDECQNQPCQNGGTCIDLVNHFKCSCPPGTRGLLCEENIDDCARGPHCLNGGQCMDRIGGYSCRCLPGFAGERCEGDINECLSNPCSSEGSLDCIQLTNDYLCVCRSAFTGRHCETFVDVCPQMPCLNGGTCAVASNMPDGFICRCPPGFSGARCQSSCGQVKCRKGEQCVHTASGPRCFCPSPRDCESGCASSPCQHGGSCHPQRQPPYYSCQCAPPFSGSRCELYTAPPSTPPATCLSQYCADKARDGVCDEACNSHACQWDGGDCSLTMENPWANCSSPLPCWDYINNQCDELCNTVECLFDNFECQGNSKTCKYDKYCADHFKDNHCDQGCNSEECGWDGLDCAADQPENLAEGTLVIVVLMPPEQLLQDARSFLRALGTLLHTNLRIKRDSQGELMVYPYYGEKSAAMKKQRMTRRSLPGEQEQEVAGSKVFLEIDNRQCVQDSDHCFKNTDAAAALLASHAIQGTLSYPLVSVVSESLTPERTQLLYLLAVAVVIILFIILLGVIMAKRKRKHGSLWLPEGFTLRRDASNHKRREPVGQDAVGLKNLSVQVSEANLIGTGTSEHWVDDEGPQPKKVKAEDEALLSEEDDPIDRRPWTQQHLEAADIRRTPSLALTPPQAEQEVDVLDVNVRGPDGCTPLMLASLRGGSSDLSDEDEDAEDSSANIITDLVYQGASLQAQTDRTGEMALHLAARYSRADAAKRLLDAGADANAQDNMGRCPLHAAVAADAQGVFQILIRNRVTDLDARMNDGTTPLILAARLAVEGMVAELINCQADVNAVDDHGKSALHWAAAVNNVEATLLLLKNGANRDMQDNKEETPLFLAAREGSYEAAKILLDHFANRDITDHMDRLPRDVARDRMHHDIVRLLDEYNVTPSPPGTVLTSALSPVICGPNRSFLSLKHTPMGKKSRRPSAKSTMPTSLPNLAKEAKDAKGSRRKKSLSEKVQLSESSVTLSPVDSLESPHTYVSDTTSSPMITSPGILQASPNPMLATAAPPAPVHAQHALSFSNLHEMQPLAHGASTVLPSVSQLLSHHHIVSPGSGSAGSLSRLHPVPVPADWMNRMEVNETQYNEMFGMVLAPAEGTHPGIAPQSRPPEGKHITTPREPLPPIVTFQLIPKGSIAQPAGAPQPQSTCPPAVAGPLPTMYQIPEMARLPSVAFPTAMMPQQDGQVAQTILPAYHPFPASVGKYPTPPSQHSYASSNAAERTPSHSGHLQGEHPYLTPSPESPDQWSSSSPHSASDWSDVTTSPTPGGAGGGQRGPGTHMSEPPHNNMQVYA
# Pro-neuregulin-1, membrane-bound isoform (Homo sapiens), sequence (Q02297 whole entry, looked up, the tested form may be a part, canonical isoform): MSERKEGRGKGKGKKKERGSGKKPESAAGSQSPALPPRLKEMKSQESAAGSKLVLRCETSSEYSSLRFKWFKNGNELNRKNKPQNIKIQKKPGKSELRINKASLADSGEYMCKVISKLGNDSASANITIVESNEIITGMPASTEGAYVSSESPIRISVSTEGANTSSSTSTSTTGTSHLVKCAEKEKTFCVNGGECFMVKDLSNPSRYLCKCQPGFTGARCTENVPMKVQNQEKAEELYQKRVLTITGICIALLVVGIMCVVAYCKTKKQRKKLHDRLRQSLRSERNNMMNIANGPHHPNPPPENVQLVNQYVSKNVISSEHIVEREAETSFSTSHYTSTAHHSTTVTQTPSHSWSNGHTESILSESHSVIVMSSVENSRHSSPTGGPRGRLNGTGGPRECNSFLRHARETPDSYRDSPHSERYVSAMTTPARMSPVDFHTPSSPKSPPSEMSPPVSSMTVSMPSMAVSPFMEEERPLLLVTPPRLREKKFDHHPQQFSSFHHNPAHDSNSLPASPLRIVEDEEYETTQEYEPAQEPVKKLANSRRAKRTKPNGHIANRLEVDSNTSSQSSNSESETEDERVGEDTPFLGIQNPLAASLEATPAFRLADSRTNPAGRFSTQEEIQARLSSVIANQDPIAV
Structure (SMILES),composite z-score [1],composite z-score [2],composite z-score [3],composite z-score [4],composite z-score [5],composite z-score [6],composite z-score [7],z-score [8],composite z-score [9],composite z-score [10]
C=C(C(=O)CC[C@H](OC(C)=O)c1ccccc1OCCO)C(C)C,-0.214,-1.03,-0.0985,0.317,-0.926,-0.49,-0.862,-4.37 (inactive),-0.327,0.0854
COc1cc2c(cc1O)C(c1cccs1)N(Cc1ccc([N+](=O)[O-])o1)CC2 (stereo not given),-0.116,1.85,-0.0265,0.724,0.881,1.54,0.387,-1.63 (inactive),0.583,-0.0994
COC(=O)c1c(CC[C@@H](CO)NC(=O)N[C@H](Cc2ccccc2)Cn2cc(-c3ccccn3)nn2)oc(C(C)=O)c1C(=O)OC,-0.241,0.0467,-0.083,0.19,-0.143,0.813,1.09,-0.533 (inactive),-0.217,-0.271
[N-]=[N+]=NCc1ccccc1[C@@H]1OC(c2ccc(OCCCO)cc2)=N[C@]1(CCS(=O)(=O)c1ccccc1)C(=O)N1CCOCC1,0.788,1.17,0.0332,0.89,1.64,1.48,1.29,0.291 (inactive),1.25,-0.0296
O=C1N(CCS(=O)(=O)c2ccccc2)c2ccccc2[C@@H]2OC(c3ccc(OCCCO)cc3)=N[C@]12Cc1ccccc1,-0.0695,0.437,-0.165,0.307,0.849,1.38,1.29,-4.02 (inactive),0.57,-0.156
COc1ccc([C@H]2C[C@H]3C(Br)=C[C@@]2(CO)C(=O)[C@]32CO2)cc1,-0.035,-0.512,-0.0563,0.0327,0.269,-0.202,-0.333,1.26 (inactive),0.0716,-0.175
C=CC[C@]12N=C(c3ccc(OCCCO)cc3)O[C@H]1c1ccccc1N(CCS(=O)(=O)c1ccccc1)C2=O,0.288,-0.312,0.0124,-0.0268,1.07,1.13,1.32,-3.1 (inactive),0.0964,-0.3
CCOC(=O)C[C@H]1[C@H](OC(=O)c2ccc(C(=O)c3ccccc3)cc2)[C@@H](NC(=O)c2ccccc2)c2cc(OCCCO)ccc2N1C(=O)c1ccccc1,-0.481,0.0554,-0.0376,0.683,0.783,0.636,0.935,-1.48 (inactive),0.204,0.0053
COc1ccc([Si](C)(C)[C@H]2[C@H](CCn3cc([C@H](O)c4ccccc4)nn3)O[C@@]3(C(=O)N(C)c4ccccc43)[C@@H]2C)cc1,0.0044,0.165,-0.0418,-0.209,-0.623,0.104,0.553,-1.36 (inactive),-0.619,-0.199
CCOC(=O)C1=CC[C@H]2C(=O)N(c3ccccc3)C(=O)[C@@H]12,-0.368,0.606,0.05,1.07,1.61,1.37,1.32,-0.775 (inactive),0.743,-0.0237
OB1C=CCC(CCc2ccccc2)O1 (stereo not given),0.0393,-0.334,-0.0883,-0.254,-0.809,-0.995,-0.989,-0.209 (inactive),-0.393,-0.132
O=C1C2C=CC(C(O)c3ccc(F)cc3)N(Nc3ccc([N+](=O)[O-])cc3)C2C(=O)N1c1ccccc1 (stereo not given),0.0759,-0.358,0.16,0.305,1.45,2,1.37,-0.132 (inactive),1.02,0.0373
O=C1C2C=CC(C(O)COCc3ccccc3)N(Nc3ccc([N+](=O)[O-])cc3)C2C(=O)N1c1ccccc1 (stereo not given),0.0903,-0.58,-0.0004,1.14,1.57,0.661,1.32,0.123 (inactive),1.44,-0.145
CC(C)NC(=O)[C@@H]1c2ccccc2C(=O)N(C(C)C)[C@H]1c1ccc(CO)cc1,0.473,0.0121,-0.0064,-0.057,-0.78,0.853,1.47,0.229 (inactive),-0.868,-0.236
COc1ccc([Si](C)(C)[C@@H]2[C@@H](CCn3cc(CCO)nn3)O[C@]3(C(=O)N(Cc4cccc(N5C(=O)c6cccc7cccc5c67)c4)c4ccccc43)[C@H]2C)cc1,-0.429,-0.179,-0.103,0.359,0.275,0.98,1.04,-1.56 (inactive),0.525,-0.189
COC(=O)c1c(CC[C@@H](CO)NC(=O)NCCc2c[nH]c3ccccc23)oc(C(=O)Cc2ccccc2)c1C(=O)OC,-0.379,0.488,0.0858,0.203,0.0378,-0.0379,0.939,1.49 (inactive),0.224,0.0036
O=C1C2C=CC(C(O)c3cc(C(F)(F)F)cc(C(F)(F)F)c3)N(Nc3ccccc3)C2C(=O)N1c1ccccc1 (stereo not given),0.281,1.2,-0.0064,0.35,0.649,1.8,1.12,0.995 (inactive),0.664,-0.0994
CCCCCN1CC=CC23O[C@@H]4C=CCOC(=O)[C@@H]4[C@H]2C(=O)N(C(C)CO)[C@@H]3C1=O (stereo not given in full),0.484,1.52,-0.195,-0.109,-0.825,0.913,1.49,-0.02 (inactive),-0.637,-0.399
O=C1OCCC=C[C@H]2OC34C=CCN(CCN5CCOCC5)C(=O)[C@H]3N(CCCCCO)C(=O)[C@@H]4C12 (stereo not given in full),-0.391,1.84,-0.203,0.0681,-0.419,1.06,1.42,-0.521 (inactive),-0.324,-0.0994
COC(=O)[C@@]1(Cc2ccc(F)cc2)[C@H]2c3cc(C(=O)N(C)C)n(Cc4ccc(C)o4)c3C[C@H]2CN1C(=O)c1ccccc1,2.58,3.31,0.62,0.0793,0.0386,1.8,1.13,0.626 (inactive),2.31,0.683
CN1C(=O)C2C=CC(C(O)c3ccccc3)N(N3CCCCC3)C2C1=O (stereo not given),-0.239,0.876,0.054,1.02,1.42,1.62,1.02,-1.13 (inactive),0.406,-0.0346
C#CCOc1ccc(C[C@@H](C(=O)OC)N(CC#C)[C@@H](/C=C/C2CC2)[C@H](O)Cc2ccccc2)cc1,0.282,-1,-0.198,-0.207,-1.12,-0.294,-0.0146,-4.34 (inactive),-0.353,-0.0994
COC(=O)[C@@]1(Cc2ccccc2)[C@H]2c3cc(C(=O)N4CCCC4)n(Cc4ccc(O)c(OC)c4)c3C[C@H]2CN1C(=O)c1ccccc1,0.528,-0.162,0.185,0.0854,1.53,1.66,1.39,-0.433 (inactive),1.04,0.651
COc1ccc(NN2C(C(O)c3ccc(N(C)C)cc3)C=CC3C(=O)N(C4CCCCC4)C(=O)C32)cc1 (stereo not given),0.419,0.427,0.157,1.01,1.53,1.05,1.15,0.613 (inactive),0.352,0.284
CCOc1ccc(N2C(=O)CSC2c2cccc([N+](=O)[O-])c2)cc1 (stereo not given),-0.368,-0.113,0.0525,0.839,1.22,1.64,1.29,0.541 (inactive),0.569,-0.199
C=CC[C@]1(C(N)=O)COC(c2ccc(OCCCO)cc2)=N1,-0.123,0.38,-0.0407,0.282,0.85,0.0632,1.09,-0.25 (inactive),0.418,-0.0645
